This is an account of results in ChEMBL document CHEMBL4513141, “CO-ADD screening of NIH (USA) - Clinical Collection” (2021).

One assay has as its system Klebsiella pneumoniae. To be noted: Concentration 20 uM; ASSAY_TEST Inhibition of Bacterial Growth; detection method Absorption (OD600); MEDIA CAMHB; plate type 384well; NBS; CORNING #3640; time 18 hr.
In a further assay the test system is Candida albicans. The following applies: 20 µM.
In another assay the test system is Cryptococcus neoformans. To be noted: Concentration 20 uM; ASSAY_TEST Inhibition of Fungal Growth; detection method Resazurin; Absorption (OD600-OD570); plate type 384well; NBS; CORNING #3640. For orientation: Alamar Blue is a resazurin reagent that responds to reducing activity.

Measured potencies and affinities stand elsewhere.

Consider `C[C@]12CC[C@H]3[C@@H](CCC4=CC(=O)CC[C@@H]43)[C@@H]1CC[C@@H]2O` [NANDROLONE], for which the figures for the Inhibition in the assay with Klebsiella pneumoniae, with Candida albicans and in the assay with Cryptococcus neoformans were 5.92%, 7.15% and -1.13%, respectively.

For `CC(C)c1cccc(C(C)C)c1O` [PROPOFOL], the Inhibition in the assay with Klebsiella pneumoniae is 12.14%; in the assay with Candida albicans, 2.62%; in the assay on Cryptococcus neoformans it was -1.51%.

Turning to `Cc1nnc2n1-c1ccc(Cl)cc1C(c1ccccc1)=NC2` [ALPRAZOLAM], the Inhibition was 8.67% in the assay with Klebsiella pneumoniae, 1.98% in the assay on Candida albicans and -4.87% in the assay on Cryptococcus neoformans.

Regarding `CN1CC[C@@]23CCCC[C@@H]2[C@@H]1Cc1ccc(O)cc13.O=C(O)C(O)C(O)C(=O)O`, the Inhibition in the assay on Klebsiella pneumoniae is 17.43%; in the assay on Candida albicans, 2.27%; in the assay on Cryptococcus neoformans it was -5.99%.

In the case of `CC[C@@H](C(N)=O)N1CCCC1=O`, the results for the Inhibition in the assay with Klebsiella pneumoniae, in the assay on Candida albicans and with Cryptococcus neoformans were 13.35%, 2.36% and -2.67%, respectively.

With `O=C(O)CCCc1ccc(N(CCCl)CCCl)cc1` [CHLORAMBUCIL], the Inhibition with Klebsiella pneumoniae amounted to 9.18%; in the assay on Candida albicans, 2.65%; in the assay on Cryptococcus neoformans, 0.85%.

With `C[C@H](CCC(=O)O)[C@H]1CC[C@H]2[C@@H]3[C@@H](O)C[C@@H]4C[C@H](O)CC[C@]4(C)[C@H]3CC[C@]12C` [URSODIOL], the Inhibition in the assay on Klebsiella pneumoniae was 5.07%; in the assay on Candida albicans, 3.21%; with Cryptococcus neoformans, -2.96%.

On to `COC(=O)C1=C(C)NC(C)=C(C(=O)OC)C1c1ccccc1[N+](=O)[O-]` [NIFEDIPINE], for which the Inhibition with Klebsiella pneumoniae was 22.28%; in the assay with Candida albicans it was 4.72%; in the assay on Cryptococcus neoformans it was -4.99%.

Turning to `CN1C(=O)CN=C(c2ccccc2)c2cc(Cl)ccc21` [DIAZEPAM], the Inhibition with Klebsiella pneumoniae is 10.3%; in the assay on Candida albicans it was 2.62%; in the assay with Cryptococcus neoformans it was -1.5%.

For `c1ccc2c(c1)Nc1ccccc1S2` [PHENOTHIAZINE], the Inhibition in the assay with Klebsiella pneumoniae was 1.87%; in the assay with Candida albicans, 4.65%; in the assay with Cryptococcus neoformans, 6.01%.

On to `C[C@]12CC(C=O)=C(O)C[C@@H]1CC[C@@H]1[C@@H]2CC[C@@]2(C)[C@H]1CC[C@]2(C)O`, for which the Inhibition in the assay with Klebsiella pneumoniae worked out at 6.07%; in the assay on Candida albicans, 6.85%; with Cryptococcus neoformans, 3.15%.

As to `CC1CCC[C@H](O)CCCCCc2cc(O)cc(O)c2C(=O)O1` (stereo partly specified), the values for the Inhibition in the assay with Klebsiella pneumoniae, in the assay on Candida albicans and in the assay on Cryptococcus neoformans were 3.64%, 2.99% and -2.51%, respectively.

Consider `Cc1cc(NS(=O)(=O)c2ccc(N)cc2)no1` [SULFAMETHOXAZOLE], for which the Inhibition in the assay on Klebsiella pneumoniae came out at 4.09%; in the assay with Candida albicans, 6.42%; in the assay with Cryptococcus neoformans, 2.83%.

Turning to `C[C@]12CC[C@H](O)CC1=CC[C@@H]1[C@@H]2CC[C@]2(C)C(=O)CC[C@@H]12` [PRASTERONE], the results for the Inhibition in the assay with Klebsiella pneumoniae, in the assay with Candida albicans and in the assay with Cryptococcus neoformans were 10.09%, 14.5% and 2.55%, respectively.

For the molecule `Nc1nc2ccc(Cl)cc2c2nc(-c3ccco3)nn12` [CGS-15943], the Inhibition with Klebsiella pneumoniae is 10.58%; in the assay with Candida albicans, 6.09%; in the assay with Cryptococcus neoformans, -14.37%.

In the case of `C[C@]12CC[C@H]3[C@@H](CCC4=CC(=O)CC[C@@]43C)[C@@H]1CC[C@@H]2O` [TESTOSTERONE], the values for the Inhibition in the assay on Klebsiella pneumoniae and in the assay with Cryptococcus neoformans were 3.5% and 1.59%, respectively.

Take `CN(C)CCOc1ccc(/C(=C(/CCCl)c2ccccc2)c2ccccc2)cc1.O=C(O)CC(O)(CC(=O)O)C(=O)O` [TOREMIFENE CITRATE]: the Inhibition in the assay on Klebsiella pneumoniae was 8.47%; in the assay with Candida albicans, 1.73%; in the assay on Cryptococcus neoformans, -7.47%.

On to `C[C@]12Cc3c[nH]nc3C[C@@H]1CC[C@@H]1[C@@H]2CC[C@@]2(C)[C@H]1CC[C@]2(C)O` [STANOZOLOL], for which the Inhibition was 7.49% in the assay with Klebsiella pneumoniae, 8.82% in the assay on Candida albicans and -7.23% in the assay on Cryptococcus neoformans.

As for `CC(C)C(=O)Nc1ccc([N+](=O)[O-])c(C(F)(F)F)c1` [FLUTAMIDE], the Inhibition in the assay on Klebsiella pneumoniae was determined as 13.37%; in the assay with Candida albicans, 3.45%; in the assay with Cryptococcus neoformans, 1.08%.

With `COc1ccc(CCN)cc1OC`, the Inhibition with Klebsiella pneumoniae was 8.69%; in the assay on Candida albicans, 2.72%; in the assay with Cryptococcus neoformans, -1.54%.

With `Cc1c(OCC(F)(F)F)ccnc1C[S+]([O-])c1nc2ccccc2[nH]1` (stereo unspecified) [LANSOPRAZOLE], the Inhibition was 7.47% in the assay with Klebsiella pneumoniae, 9.31% in the assay on Candida albicans and -23.82% in the assay on Cryptococcus neoformans.

As to `CC(C)NCC(O)c1ccc(O)c(O)c1.Cl` (stereo unspecified) [ISOPROTERENOL HYDROCHLORIDE], the Inhibition was 6.57% in the assay with Klebsiella pneumoniae, 2.42% in the assay on Candida albicans and 0.22% in the assay on Cryptococcus neoformans.

For the molecule `CC(=O)OCC[N+](C)(C)C.[Cl-]` [ACETYLCHOLINE CHLORIDE], the Inhibition with Klebsiella pneumoniae is 16.59%; with Candida albicans it was 1.39%; with Cryptococcus neoformans, -1.88%.

`CCOC(=O)C1(c2ccccc2)CCN(CCC(C#N)(c2ccccc2)c2ccccc2)CC1.Cl` [DIPHENOXYLATE HYDROCHLORIDE]: the Inhibition was 2.24% with Klebsiella pneumoniae, 4.81% in the assay with Candida albicans and -16.2% with Cryptococcus neoformans.

On to `O.O=P1(N(CCCl)CCCl)NCCCO1` (stereo unspecified) [CYCLOPHOSPHAMIDE], for which the Inhibition with Klebsiella pneumoniae was 7.22%; with Candida albicans, 0.13%; in the assay with Cryptococcus neoformans it was 1.2%.

As for `CC[C@@H]1/C=C/C=C/C[C@H](C)[C@@H](O)[C@](C)(O)C(=O)[C@H](C)[C@@H](O)[C@H](C)C(=O)[C@H](C)[C@@H](O)[C@H](C)/C=C/C(=O)O[C@H]2[C@@H](C)[C@@H](CC1)O[C@@]1(CC[C@@H](C)[C@@H](C[C@H](C)O)O1)[C@@H]2C`, the Inhibition in the assay on Klebsiella pneumoniae is 17.55%; in the assay with Candida albicans it was 5.45%; in the assay with Cryptococcus neoformans, -9.53%.

`O=C(O[C@@H]1Cc2c(O)cc(O)cc2O[C@@H]1c1cc(O)c(O)c(O)c1)c1cc(O)c(O)c(O)c1` [EPIGALOCATECHIN GALLATE]: the figures for the Inhibition in the assay with Klebsiella pneumoniae, in the assay on Candida albicans and in the assay on Cryptococcus neoformans were 17.83%, 3.47% and -2.04%, respectively.

For the molecule `c1ccc(Cn2ccnc2)cc1`, the results for the Inhibition in the assay on Klebsiella pneumoniae, in the assay with Candida albicans and with Cryptococcus neoformans were 8.34%, 2.99% and 0.79%, respectively.

Turning to `Cn1c(=O)c2nc[nH]c2n(C)c1=O.O` [THEOPHYLLINE], the Inhibition was 1.07% with Klebsiella pneumoniae, 3.65% in the assay with Candida albicans and 7.56% with Cryptococcus neoformans.

On to `Brc1c(NC2=NCCN2)ccc2nccnc12` [BRIMONIDINE], for which the Inhibition is 7.83% with Klebsiella pneumoniae, 3.99% in the assay on Candida albicans and -1.44% in the assay with Cryptococcus neoformans.

Take `C=C(C)[C@@H]1[C@H]2OC(=O)[C@@H]1[C@]1(O)C[C@H]3O[C@]34C(=O)O[C@H]2[C@]14C.CC(C)(O)[C@@H]1[C@H]2OC(=O)[C@@H]1[C@]1(O)C[C@H]3O[C@]34C(=O)O[C@H]2[C@]14C`: the Inhibition in the assay on Klebsiella pneumoniae is 10.94%; with Candida albicans, 2.79%; in the assay on Cryptococcus neoformans, -5.47%.

`CC(C)CC(N(C)C)C1(c2ccc(Cl)cc2)CCC1` (stereo unspecified) [SIBUTRAMINE]: the Inhibition in the assay on Klebsiella pneumoniae came to 10.19%; in the assay on Candida albicans, 2.06%; with Cryptococcus neoformans, 1.52%.

For `C#C[C@]1(O)CC[C@H]2[C@@H]3CCC4=CC(=O)CC[C@@H]4[C@H]3CC[C@@]21C` [NORETHINDRONE], the Inhibition in the assay with Klebsiella pneumoniae was 6.67%; with Candida albicans, 4.82%; with Cryptococcus neoformans, 0.28%.

For the molecule `Cc1ccc(-c2nc3ccc(C)cn3c2CC(=O)N(C)C)cc1.Cc1ccc(-c2nc3ccc(C)cn3c2CC(=O)N(C)C)cc1.O=C(O)C(O)C(O)C(=O)O` [ZOLPIDEM TARTRATE], the values for the Inhibition in the assay with Klebsiella pneumoniae, with Candida albicans and in the assay on Cryptococcus neoformans were 6.38%, 4.32% and -1.23%, respectively.

As for `C[N+]1(C)CCCC(OC(=O)C(O)(c2ccccc2)c2ccccc2)C1.[Br-]` (stereo unspecified) [MEPENZOLATE BROMIDE], the Inhibition in the assay with Klebsiella pneumoniae was 9.6%; in the assay with Candida albicans, 4.42%; with Cryptococcus neoformans it was -1.1%.

For `Cl.O=C1c2cccc3c2[C@H](CCC3)CN1[C@@H]1CN2CCC1CC2` [PALONOSETRON HYDROCHLORIDE], the Inhibition in the assay with Klebsiella pneumoniae is 8.73%; in the assay on Candida albicans, 2.55%; in the assay with Cryptococcus neoformans, -0.6%.

As for `CNC(=O)Oc1ccc2c(c1)[C@]1(C)CCN(C)C1N2C.CNC(=O)Oc1ccc2c(c1)[C@]1(C)CCN(C)C1N2C.O=S(=O)(O)O` (stereo partly specified), the Inhibition was 13.28% in the assay on Klebsiella pneumoniae, 2.24% with Candida albicans and -6.96% in the assay on Cryptococcus neoformans.

Regarding `Cl.O[C@@H]1CCCC[C@H]1N1CCC(c2ccccc2)CC1`, the Inhibition in the assay with Klebsiella pneumoniae was 4.06%; in the assay on Candida albicans, 3.46%; in the assay on Cryptococcus neoformans, -7.38%.

As to `C[N+]1(CCC(C(N)=O)(c2ccccc2)c2ccccc2)CCCCC1.[Br-]` [FENPIVERINIUM BROMIDE], the values for the Inhibition with Klebsiella pneumoniae, in the assay with Candida albicans and in the assay on Cryptococcus neoformans were -3.21%, 3.32% and -1.41%, respectively.

As to `Oc1ncnc2[nH]ncc12` [ALLOPURINOL], the Inhibition with Klebsiella pneumoniae is 15.5%; in the assay on Candida albicans it was 2.36%; in the assay with Cryptococcus neoformans, -1.92%.

For the molecule `COc1cc(-c2ccc(=O)[nH]n2)ccc1OC(F)F` [ZARDAVERINE], the Inhibition in the assay with Klebsiella pneumoniae amounted to 6.98%; in the assay with Candida albicans it was 1.79%; in the assay on Cryptococcus neoformans, 1.74%.

For `Br.Br.CN1CC[C@]2(c3cccc(O)c3)Cc3nc4ccccc4cc3C[C@H]2C1.O`, the Inhibition amounted to 12.17% in the assay on Klebsiella pneumoniae, 0.66% in the assay with Candida albicans and 2.37% in the assay on Cryptococcus neoformans.

Take `CCN(CC)CCOC(=O)C(O)(c1ccccc1)c1ccccc1.Cl`: the Inhibition is 9.09% with Klebsiella pneumoniae, 3.32% in the assay on Candida albicans and -7.17% in the assay on Cryptococcus neoformans.

On to `CCN(C(C)=O)c1cccc(-c2ccnc3c(C#N)cnn23)c1` [ZALEPLON], for which the Inhibition in the assay on Klebsiella pneumoniae was 6.53%; in the assay on Candida albicans, -0.36%; in the assay on Cryptococcus neoformans, -1.32%.

For the molecule `Br.COc1ccc2c3c1O[C@H]1C[C@@H](O)C=C[C@@]31CCN(C)C2` [GALANTAMINE HYDROBROMIDE], the Inhibition in the assay with Klebsiella pneumoniae is 16.19%; in the assay on Candida albicans it was 3.12%; in the assay with Cryptococcus neoformans, -5.72%.

With `COc1ccc2[nH]cc(C3=CCNCC3)c2c1.COc1ccc2[nH]cc(C3=CCNCC3)c2c1.O=C(O)CCC(=O)O`, the Inhibition in the assay on Klebsiella pneumoniae is 15.57%; in the assay on Candida albicans it was 3.46%; with Cryptococcus neoformans, -20.08%.

`Cl.N=C(N)NC(=O)c1nc(Cl)c(N)nc1N.O.O` [AMILORIDE HYDROCHLORIDE]: the Inhibition with Klebsiella pneumoniae was 12.19%; with Candida albicans, 4.98%; in the assay on Cryptococcus neoformans, -6.3%.

As to `CN1C(=O)COc2c(C(=O)NC3CN4CCC3CC4)cc(Cl)cc21.Cl` (stereo unspecified), the Inhibition with Klebsiella pneumoniae is 10.75%; with Candida albicans, 2.68%; in the assay with Cryptococcus neoformans it was -3.23%.

In the case of `COC(=O)N1CCN(C(=O)Cc2ccc(Cl)c(Cl)c2)C(CN2CCCC2)C1.O=C(O)/C=C/C(=O)O` (stereo unspecified), the Inhibition in the assay with Klebsiella pneumoniae was 6.19%; with Candida albicans, 2.42%; in the assay with Cryptococcus neoformans, -1.96%.

As a reminder, the Inhibition is the relative decrease from the control value, in per cent.
